Measured values as given in PubChem BioAssay AID1159580 (chemical genetic matrix, 2015).
The campaign covered roughly 5,500 compounds. About 2,000 (36%) were called active. Roughly 18% stayed inconclusive and do not appear here. Rule as the data show it: active = normalized growth mostly below about 0.91 (no sharp cut-off); inconclusive = no clear call, values can overlap the other calls; inactive = mostly above about 0.92. Some of the results follow.

Test: chemical genetic growth profiling, strain panel (AID 1159580);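 also: tested at 20 µM; growth read once vehicle control cultures reached saturation at 30 °C; 1 = growth at the plate median or of vehicle wells; lower values mean less growth of the strain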
Details: S. cerevisiae deletion strains, growth OD
[1] = locus YDL101C, strain DUN1, hits give low values
[2] = locus YHR030C, strain SLT2, hits give low values
[3] = locus YNL153C, strain GIM3, hits give low values
[4] = locus YNL322C, strain KRE1, hits give low values

Measured: normalized growth

O=C(Nc1ccccc1C(=O)NC1CCCCNC1=O)c1cccs1 (configuration not stated)
inactive: locus YAL013W, strain DEP1, hits give low values 1 | locus YBR229C, strain ROT2, hits give low values 1.01 | [1] 1 | locus YDL134C, strain PPH21, hits give low values 1.01 | locus YDR150W, strain NUM1, hits give low values 0.996 | locus YEL061C, strain CIN8, hits give low values 1.01 | locus YGR078C, strain PAC10, hits give low values 1 | [2] 1.02 | locus YHR087W, strain rtc3, hits give low values 1.02 | locus YJL187C, strain SWE1, hits give low values 1.01 | locus YJR043C, strain POL32, hits give low values 0.972 | locus YJR075W, strain HOC1, hits give low values 1.02 | locus YLR039C, strain RIC1, hits give low values 1.06 | locus YLR058C, strain SHM2 (second series), hits give low values 1 | locus YLR085C, strain ARP6, hits give low values 1.01 | locus YLR262C, strain YPT6, hits give low values 1.03 | locus YML094W, strain GIM5, hits give low values 1.02 | locus YMR219W, strain ESC1, hits give low values 1.01 | locus YMR263W, strain SAP30, hits give low values 1.01 | [3] 1 | locus YNL298W, strain CLA4 (second series), hits give low values 1.03 | [4] 1 | locus YNR030W, strain Alg12, hits give low values 1.02 | locus YPL055C, strain LGE1, hits give low values 0.998 | locus YPL241C, strain CIN2, hits give low values 1.03 | locus YPR135W, strain CTF4, hits give low values 1.01

O=C(O)[C@@H]1C[C@H](C(=O)O)N1
inactive: locus YAL040C, strain CLN3, hits give low values 0.943 | locus YCL061C, strain MRC1 (second series), hits give low values 0.984 | locus YDR363W, strain ESC2, hits give low values 1.06 | locus YER002W, strain NOP16, hits give low values 0.988 | [3] 0.986 | locus YNL175C, strain NOP13, hits give low values 0.99 | locus YNL197C, strain WHI3, hits give low values 0.967 | locus YNL224C, strain SQS1, hits give low values 0.965 | [4] 0.987 | locus YOR083W, strain WHI5 (second series), hits give low values 0.973

O=C(NCc1ccco1)c1ccc(Oc2cc(Cl)cc(Cl)c2)o1
active: locus YLR113W, strain HOG1, hits give low values 0.761
inactive: locus YAR019C, strain CDC15, hits give low values 0.961 | locus YBL105C, strain PKC1, hits give low values 0.96 | locus YBR135W, strain CKS1, hits give low values 0.964 | locus YBR136W, strain MEC1, hits give low values 0.964 | locus YBR160W, strain CDC28, hits give low values 0.967 | locus YDL017W, strain CDC7, hits give low values 0.969 | locus YDL028C, strain MPS1, hits give low values 0.967 | [1] 0.964 | locus YDL108W, strain KIN28, hits give low values 0.96 | locus YDL132W, strain cdc53, hits give low values 0.957 | locus YDL214C, strain PRR2, hits give low values 0.936 | locus YDR052C, strain DBF4, hits give low values 0.968 | locus YDR054C, strain cdc34, hits give low values 0.957 | locus YDR226W, strain ADK1, hits give low values 0.959 | locus YDR477W, strain SNF1, hits give low values 0.952 | locus YER123W, strain YCK3, hits give low values 0.932 | locus YER133W, strain GLC7, hits give low values 0.932 | locus YFL009W, strain cdc4, hits give low values 0.957 | locus YFL029C, strain CAK1, hits give low values 0.951 | locus YFR003C, strain YPI1, hits give low values 0.962 | locus YFR019W, strain FAB1, hits give low values 0.96 | locus YFR028C, strain CDC14, hits give low values 0.957 | locus YGR040W, strain KSS1, hits give low values 0.948 | locus YGR052W, strain FMP48, hits give low values 0.95 | locus YGR092W, strain DBF2, hits give low values 0.957 | [2] 1.05 | locus YHR079C, strain IRE1, hits give low values 1 | locus YHR082C, strain KSP1, hits give low values 0.994 | locus YHR205W, strain SCH9, hits give low values 0.952 | locus YIL147C, strain SLN1, hits give low values 0.964 | locus YJL095W, strain BCK1, hits give low values 0.931 | locus YJL128C, strain PBS2, hits give low values 0.914 | locus YJL157C, strain FAR1, hits give low values 0.941 | locus YJR016C, strain ILV3, hits give low values 0.955 | locus YJR066W, strain TOR1 (second series), hits give low values 0.974 | locus YJR066W, strain TOR1, hits give low values 1.03 | locus YKL048C, strain ELM1, hits give low values 0.939 | locus YKL067W, strain YNK1, hits give low values 0.945 | locus YKL101W, strain HSL1, hits give low values 0.917 | locus YKL193C, strain SDS22, hits give low values 0.958 | locus YKL203C, strain TOR2, hits give low values 1.01 | locus YLR133W, strain CKI1, hits give low values 0.931 | locus YLR403W, strain SFP1, hits give low values 0.968 | locus YML070W, strain DAK1, hits give low values 0.94 | locus YMR001C, strain CDC5, hits give low values 0.956 | locus YMR205C, strain PFK2 (second series), hits give low values 0.942 | locus YMR277W, strain FCP1, hits give low values 0.958 | locus YNL006W, strain LST8, hits give low values 0.971 | locus YNL020C, strain ARK1, hits give low values 0.939 | locus YNL161W, strain CBK1, hits give low values 0.967 | locus YNL183C, strain NPR1, hits give low values 0.963 | locus YNL207W, strain RIO2, hits give low values 0.947 | locus YNL222W, strain SSU72, hits give low values 0.964 | locus YNL307C, strain MCK1 (second series), hits give low values 0.93 | locus YOL078W, strain AVO1, hits give low values 0.953 | locus YOL136C, strain PFK27, hits give low values 0.907 | locus YOR061W, strain CKA2, hits give low values 0.942 | locus YOR119C, strain RIO1, hits give low values 1.01 | locus YOR231W, strain MKK1, hits give low values 0.883 | locus YOR329C, strain SCD5, hits give low values 0.965 | locus YPL031C, strain PHO85, hits give low values 0.942 | locus YPL153C, strain RAD53, hits give low values 0.969 | locus YPL204W, strain HRR25, hits give low values 0.941 | locus YPL209C, strain IPL1, hits give low values 0.961 | locus YPL256C, strain CLN2, hits give low values 0.906 | locus YPR025C, strain CCL1, hits give low values 0.961 | locus YPR106W, strain ISR1, hits give low values 0.958 | locus YPR111W, strain DBF20, hits give low values 0.949 | strain NNK1, hits give low values 0.942 | strain TSCII, hits give low values 0.955
